SW480 rerep: A quantitative high throughput screen for small molecules that induce DNA re-replication in SW480 colon adenocarcinoma cells; Potency, µM (doses to about 46.1 µM), inactives show top-dose re-replication activation, actives largely listed as activators; SW480 DNA re-replication, Hoechst DNA content imaging, 48 h; 340,000 compounds, 1.8% hits; note: potency is the fitted concentration of half-maximal effect; % of control where 0% means no effect; nearly all actives have a fitted effect of over 55% in size
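DNA re-replication was detected as more nuclei of elevated Hoechst intensity after 48 hr exposure to compound (23 nL pinned per well of 250 cells).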
MCF10A rerep: A quantitative high throughput screen for small molecules that induce DNA re-replication in MCF 10a normal breast cells; MCF 10A DNA re-replication, Hoechst nuclear intensity, 48 h; Potency, µM (highest dose often 46.1 µM), for inactives: at the highest dose activity, positive = re-replication, hits mostly activators; 350,000 compounds, 2.9% hits; note: potency is the fitted concentration of half-maximal effect; % of control where 0% means no effect; nearly all actives have a fitted effect of over 50% in size
KB-V1 MDR tox: qHTS assay for MDR1-selective chemotherapeutics: Primary screen using the drug-selected MDR subline cells KB-V1; KB-V1 MDR cells viability, CellTiter-Glo, 72 h; Potency, µM (doses to about 46.1 µM), most hits filed as cytotoxic; 400,000 compounds, 3.4% hits; note: potency is the fitted concentration of half-maximal effect; % is set by controls: 0 for no effect and ±100 for the full control effect; nearly all actives have a fitted effect of over 60% in size
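KB-V1, DMEM (no phenol red) + 10% FBS; cpd pin-transferred, titration series; 72 h, 37 degrees C; CellTiter-Glo, luminescence. Data normalized, curve-fit.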
KCNH2 3.1 block: qHTS for Inhibitors of KCHN2 3.1: Mutant qHTS | U2OS KCNH2 3.1, thallium flux FluxOr; hits give low values | activity change, % (tested at about 1.8 µM) | 340,000 compounds, 0.95% hits;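 active = maximum activity change below -70%; inconclusive = maximum activity change from -70% to -50%; inactive = maximum activity change above -50%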;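 note: thallium influx rate constant from kinetic fluorescence after stimulation buffer; % is set by controls: 0 for no effect and ±100 for the full control effect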
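Thallium flux read-out: FluxOr dye with Red40 quencher in HBSS/HEPES, 45 min at RT. Rate constants from kinetic reads were normalized to positive and negative DMSO controls. Cells: U2OS virally expressing the 3.1 isoform.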
KCNH2 WT inh: qHTS for Inhibitors of KCHN2 3.1: Wildtype qHTS. Voltage-gated inwardly rectifying potassium channel KCNH2 (Homo sapiens), Q12809. U2OS, BacMam KCNH2, thallium flux FluxOr; hits give low values. activity change, % at 1.84 µM. 340,000 compounds, 0.37% hits. AID 720551, 2013;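 active = maximum activity change below -70%; inconclusive = maximum activity change between -70% and -50%; inactive = maximum activity change above -50%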; note: % is set by controls: 0 for no effect and ±100 for the full control effect
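U2OS cells were transduced with wild-type KCNH2 virus (2.03 x 10^8 / mL) for 4 h at room temperature, then cultured overnight at 37 C. Thallium flux was read with FluxOr dye. Rate constants were normalized to DMSO controls.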
KB-3-1 cytotox: qHTS assay for MDR1-selective chemotherapeutics: Primary screen using the parental adenocarcinoma cell KB-3-1. KB-3-1 viability, CellTiter-Glo ATP luminescence, 72 h. Potency, µM (series often up to 46.1 µM), most hits filed as cytotoxic. 400,000 compounds, 1.4% hits. AID 1347075, 2019; note: potency is the fitted concentration of half-maximal effect; % is set by controls: 0 for no effect and ±100 for the full control effect; nearly all actives have a fitted effect of over 60% in size
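KB-3-1 cells, DMEM (no phenol red) + 10% FBS; compound by pin transfer, 72 h, 37 °C. Readout: CellTiter-Glo luminescence after 10 min. Data normalized, curve-fitted.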
* marks the source's active call; other numbers are inactive results; i = inactive; ? = inconclusive; . = no result given; [ ] = another dose, or the depositor's remark. An excerpt weighted towards active compounds, which were near 7.6% of everything screened. Unless noted, calls come from the whole dose curve; as a rule, active = well fitted curve in the direction sought with a large enough effect; inconclusive = small, poorly fitted or top-dose-only effect, or another doubt; inactive = no such curve, though single readings can be large; an effect the other way counts as inactive or inconclusive.

SMILES	SW480 rerep	MCF10A rerep	KB-V1 MDR tox	KCNH2 3.1 block	KCNH2 WT inh	KB-3-1 cytotox
CN(C)c1ccc(NC(=O)/C=C/c2c(Cl)cccc2Cl)cc1	6%	16µM*	13µM*	-4	10	?
OCC1(CCOc2ccccc2)CCN(Cc2cccn2-c2ncccn2)CC1	-6%	-10%	i	-93*	-16	i
CCOc1ccc(NC(=O)COC(=O)c2c(OC)cccc2OC)cc1	-6%	1%	i	0	-1	i
O=C(Nc1ccccc1N1CCCCC1)c1cccs1	7%	21µM*	i	2	-3	i
COc1ccc(CSCC(=O)Nc2ccccc2SC)cc1	?	?	18µM*	4	-1	?
Cc1cc(C)c2cc(C(O)c3nnnn3Cc3ccccc3)c(=O)[nH]c2c1 (stereo not drawn)	4.6µM*	2.6µM*	i	-1	-3	i
CCOc1ccc(CN(C)CC(O)COC(c2ccc(OC)cc2)c2ccc(OC)cc2)cc1 (stereo not drawn)	?	18µM*	?	-93*	-85*	?
CC(=O)N(C)C[C@H]1Oc2ncc(Br)cc2C(=O)N([C@H](C)CO)C[C@@H]1C	.	.	i	18	0	i
Cc1ccc(C)c(S(=O)(=O)NC2CCSC2=O)c1 (stereo not drawn)	?	0%	i	16	2	i
CCOC(=O)CN1N=C(/C=C/c2ccccc2)CCC1=O	-3%	1%	i	6	9	i
Cc1ccnc2c(O)cccc12	.	.	i	.	.	i
O=C1CSC2(C(=O)N(Cc3cccc(F)c3)c3ccccc32)N1c1cccc(C(F)(F)F)c1 (stereo not drawn)	.	.	13µM*	.	.	?
Fc1cc(F)c2nc(Nc3nc4cc5c(cc4s3)OCO5)sc2c1	-17%	15µM*	i	-1	-4	i
Cc1cccc(Nc2c3c(nc4ccccc24)CCC3)c1	-53%	-9%	?	-34	20	?
CCOC(=O)c1[nH]c2ccccc2c1NC(=O)c1ccc(S(=O)(=O)N2CCCCC2)cc1	6%	23µM*	i	-8	32	i
COc1ccc([C@H]2CC(=O)C=C(c3ccc4[nH]ccc4c3)C2)cc1OC	3%[9.22 µM]	-5%	i	-14	3	i
Cc1ccc(Cl)cc1N1CCN(CC(=O)NC2CCCc3ccccc32)CC1 (stereo not drawn)	16%	?	?	-13	1	?
Cc1ccc2[nH]c(=O)c3cc(C(=O)NC4CCC(C)CC4)sc3c2c1 (stereo not drawn)	.	.	i	.	.	i
Clc1ccc(C2=Nn3c(nnc3-c3n[nH]c4c3CCC4)SC2)cc1Cl	?	?	4.6µM*	4	-6	?
O=C(Nc1ccc(C(=O)O)cc1)/C(=C\c1ccc2c(c1)OCO2)NC(=O)c1ccccc1Cl	.	.	i	?	2	i
O=C(O)CN1C(=O)c2ccc(Oc3ccc4c(c3)C(=O)N(CC(=O)O)C4=O)cc2C1=O	-6%	9%	i	10	-12	i
Cc1ccc(-n2nnc3c(=O)n(CC(=O)NCc4ccco4)cnc32)cc1	4%	25%	i	23	12	?
CCc1nnc(NC(=O)c2cnccn2)s1	0%	18µM*	i	14	-6	i
CCCN1CCC2(CC1)C(C#N)=C(N)Oc1c2sc2nc(C)cc(C)c12	-4%	3%	i	?	-2	i
CCc1noc(C)c1C(=O)Nc1cc(S(=O)(=O)N2CCOCC2)ccc1OCC(F)(F)F	-67%	-4%	i	38	6	i
SMILES	SW480 rerep	MCF10A rerep	KB-V1 MDR tox	KCNH2 3.1 block	KCNH2 WT inh	KB-3-1 cytotox
Brc1ccc(CSc2nnc(-c3cnccn3)n2Cc2ccco2)cc1	8%	?	9.2µM*	-14	6	?
CC(=O)N1C2=CCCC3CCCCC23c2ccccc21 (stereo not drawn)	-4%	26%	i	5	-1	i
CCOc1ncccc1C(=O)N1CCN(C(=O)c2ccccc2)CC1	6%	4%	i	1	-11	?
CCn1c2ccccc2c2cc(NC(=O)c3ccc(C)c([N+](=O)[O-])c3)ccc21	-3%	-1%	i	2	20	?
COc1ccc(C)cc1NC(=O)CSc1nnc(COc2ccc(C)cc2)n1Cc1ccco1	?	9%	9.2µM*	-9	5	i
O=C(CN1CCC(n2nnc3cc(F)ccc32)CC1)NC1CCCCC1	0%	16%	21µM*	29	4	i
CC1CCCCN1CCCNc1ccc(C(CC(N)=O)NC(=O)Cc2ccc(Br)cc2)cc1[N+](=O)[O-] (stereo not drawn)	3%	22%	i	1	0	i
CCN(Cc1ccccc1)S(=O)(=O)c1ccc(C(=O)N(CCCN(C)C)c2nc3cc(OC)ccc3s2)cc1	?	16µM*	i	12	3	i
COC(=O)C1CCN(C(=O)c2oc3c(Cl)cc(C)cc3c2C)CC1	-5%	5%	i	11	-7	i
Cc1ccc(C)c(NC(=O)Cc2nc(CNCC(C)C)cs2)c1	10%	1%	i	6	11	i
N#CC1=C(N)Oc2cc(N)ccc2C1c1ccccc1F (stereo not drawn)	18µM*	18µM*	7.3µM*	-7	-7	?
COc1ccc(CCn2c(=S)[nH]c3cc(C(=O)NCc4ccco4)ccc3c2=O)cc1OC	24%	?	i	-7	-8	16µM*
COC(=O)[C@]12CCCCC=C1N(Cc1cccc3ccccc13)C(=O)[C@H](CC(=O)NCc1ccc(OC)c(OC)c1)C2	.	.	?	.	.	5.8µM*
c1coc(CNc2c3c(nc4ccccc24)CCC3)c1	?	18µM*	?	-33	35	?
COc1cccc(C(=O)NC2CC3CCCC(C2)N3Cc2ccc(C)cc2)c1 (stereo not drawn)	2%	-2%	i	-71*	7	i
Cc1ccc(-n2nc3ccc(NC(=O)c4cccc([N+](=O)[O-])c4C)cc3n2)cc1	?	13µM*	?	-29	5	i
Cc1ccc2nc(C)c3c(c2c1)SCC3	?	-3%	i	7	-2	i
COc1ccccc1-c1nnc2sc(COc3ccc(Cl)cc3Cl)nn12	5%	?	18µM*	-35	19	?
